TSG101-PTAP inh: qHTS Assay for Iinhibitors of HIV-1 Budding by Blocking the Interaction of PTAP/TSG101; Fluorescence polarization, FITC-PTAP peptide / Tsg101 binding; Potency, µM (top dose mostly 115 µM), without a hit: at the highest dose activity change, negative = inhibition, usual class: inhibitors; 340,000 tested, under 10 active; AID 493005, 2010; active = well fitted inhibition curve with a large enough effect in the main read-out, with a control signal flat, not every such curve was filed as active; inconclusive = small, poorly fitted or top-dose-only effect, or effect the other way, or a change in a side signal; inactive = no such curve, though single readings can be large or run the other way; also: potency is read from the fitted curve at half-maximal effect; % of control where 0% means no effect
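Compounds were pin-transferred onto Tsg101 binding domain (10 uM final) in HEPES pH 7.5 buffer, then FITC-PTAP peptide was added at 50 nM final. After 20 min at RT, polarization reported peptide displacement across a qHTS concentration series.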
DRD3 antagonist: qHTS of D3 Dopamine Receptor Antagonist: qHTS; D3R cells, DiscoveRx beta-arrestin luminescence, antagonist mode; hits give low values; max response, negative = inhibition, %; D(3) dopamine receptor (Homo sapiens), P35462; 360,000 compounds, 2.5% hits; AID 652054, 2013; in the data active = max response below about -50%; inconclusive = no clear call, values can overlap the other calls; also: % is scaled to controls: 0 for no effect and ±100 for the full control effect
Target sequence (P35462 whole entry, looked up): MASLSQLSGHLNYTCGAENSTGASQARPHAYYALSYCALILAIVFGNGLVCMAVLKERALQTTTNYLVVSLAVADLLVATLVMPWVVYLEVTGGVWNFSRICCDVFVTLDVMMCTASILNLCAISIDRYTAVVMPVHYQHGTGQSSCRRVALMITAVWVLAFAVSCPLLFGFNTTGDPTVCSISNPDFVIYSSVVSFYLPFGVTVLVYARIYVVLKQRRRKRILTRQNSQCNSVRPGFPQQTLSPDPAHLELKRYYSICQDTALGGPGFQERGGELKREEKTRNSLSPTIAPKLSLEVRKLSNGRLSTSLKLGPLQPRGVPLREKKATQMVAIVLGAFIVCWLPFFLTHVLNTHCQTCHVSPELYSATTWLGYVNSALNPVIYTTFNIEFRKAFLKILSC
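Cells plated overnight at 1500 cells/well, then exposed to library compounds with dopamine controls for 90 minutes at 37 degrees C. DiscoveRx reagent added for 30–60 minutes at room temperature; luminescence read, quantitative HTS format.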
D3 ag: qHTS of D3 Dopamine Receptor Agonist: qHTS | 410,000 compounds, 0.58% hits | D3R DiscoveRx beta-arrestin cells, luminescence, 90 min | max activation, % | D(3) dopamine receptor (Homo sapiens), P35462; in the data active = max activation above about 30%; also: 0% is about no effect
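Agonist-mode cell screen: cells plated at 1500/well and incubated overnight at 37 °C, then exposed to library compounds for 90 min at 37 °C. Detection reagent was added for 30–60 min at room temperature, and luminescence was read.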
Mm-Cpn inhibitor: Inhibitors of TCP-1 ring complex (TRiC) of Methanococcus maripaludis (MmCpn): qHTS; purified Mm-Cpn ATPase, ADP Transcreener TR-FRET; Potency, µM (series often up to 76.9 µM), without a hit: at the top dose activity, negative = inhibition, hits mostly inhibitors; AID 504842, 2011; 330,000 compounds, 0.031% hits; active = well fitted inhibition curve with a large enough effect; inconclusive = small, poorly fitted or top-dose-only effect; also: potency is read from the fitted curve at half-maximal effect; % is scaled to controls: 0 for no effect and ±100 for the full control effect; nearly all actives have a fitted effect of over 80% in size
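Eu-cryptate anti-ADP/ADP-d2 competition gives a ratio inversely related to ADP. Enzyme at 25 nM was pre-exposed to compound for 10 min, then given 10 uM ATP for 30 min, 37°C throughout.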
Rango-impB inh: qHTS Assay for Inhibitors of Rango (Ran-regulated importin-beta cargo) - Importin beta complex formation. Potency, µM (top dose mostly 92.2 µM), for the others: top-dose inhibition of complex formation. 340,000 compounds, 0.031% hits. Importin subunit beta-1 (Homo sapiens), Q14974. Rango CFP/YFP FRET sensor + importin beta, 45 min;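 also: potency is read from the fitted curve at half-maximal effect; 0% = DMSO wells and 100% = buffer wells lacking importin beta; nearly all actives have a fitted effect of over 15% in size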
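FRET biosensor Rango (snurportin 1 IBB between N-terminal EYFP and C-terminal Cerulean), 50 nM in PBS/1 mM DTT/0.02% Tween-20/0.1% BSA, preincubated 5 min RT with compound; 0.125 microM importin beta added, 45 min RT, CFP/YFP FRET ratio read.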
Rango dissoc inh: qHTS Assay for Inhibitors of RanGTP induced Rango (Ran-regulated importin-beta cargo) - Importin beta complex dissociation | Potency, µM (series often up to 46.1 µM), inactives show at the highest dose activity change, negative = inhibition | 340,000 compounds, 0.071% hits | AID 540253, 2011 | Snurportin-1 (Homo sapiens) + GTP-binding nuclear protein Ran (Homo sapiens) + Importin … | Biochemical FRET Rango-importin beta, RanGTP-induced dissociation; also: potency is read from the fitted curve at half-maximal effect; % of control where 0% means no effect; nearly all actives have a fitted effect of over 45% in size
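Compounds sat 5 min at room temperature with 0.1 uM Rango biosensor plus 0.25 uM importin beta, then FRET pre-read. RanGTP-RCC1 (0.6 uM Ran, 2mM GTP, 0.2 uM RCC1) added for 45 min, and the CFP/YFP post-read measured blocked complex dissociation.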
* hit, by the source's call. Shown are actives, neighbours in structure and some others; about 2.9% of the full set was active somewhere. Unless noted, calls follow the shape of the full dose curve.

How did COc1ccc(/C(C)=N/Nc2nc(C)cc(-c3ccccc3)n2)cc1 do in these assays?
TSG101-PTAP inh: 0%; DRD3 antagonist: 9; D3 ag: 48*; Rango-impB inh: 1%; Rango dissoc inh: 10%

What do the screens show for `O=C(c1ccc(F)cc1)C1CCN(Cc2ccccc2)CC1`?
TSG101-PTAP inh: -2%; DRD3 antagonist: -86*; D3 ag: -9; Rango-impB inh: 2%; Rango dissoc inh: -3%

How did CCOc1ccc(C(=O)OCCN(CC)CC)cc1 do in these assays?
TSG101-PTAP inh: -2%; DRD3 antagonist: 6; D3 ag: -5; Mm-Cpn inhibitor: 1%; Rango-impB inh: -1%; Rango dissoc inh: -5%

How did Cc1ccc(NC(=O)C2=C(O)c3sccc3N(C)S2(=O)=O)cc1 do in these assays?
TSG101-PTAP inh: -9%; DRD3 antagonist: inconclusive; D3 ag: 0; Mm-Cpn inhibitor: 0%; Rango-impB inh: inconclusive; Rango dissoc inh: -9%

Results for Cc1nc2nc(CNC(=O)c3cccc(F)c3)nn2c(C)c1CCC(=O)Nc1cccc(Cl)c1 ?
D3 ag: -13

How did O=C(O)c1ccc(CNCc2cccc(OCc3ccc(F)cc3)c2)cc1 do in these assays?
TSG101-PTAP inh: -9%; DRD3 antagonist: -7; D3 ag: 0; Mm-Cpn inhibitor: 1%; Rango-impB inh: 1%; Rango dissoc inh: -1%

What do the screens show for `CCN(CC)S(=O)(=O)c1ccc(C(=O)Nc2nnc(C(C)C)s2)cc1`?
TSG101-PTAP inh: -2%; DRD3 antagonist: -69*; D3 ag: -3; Mm-Cpn inhibitor: -1%; Rango-impB inh: 0%; Rango dissoc inh: 0%

Results for Cc1nn2c3c(cnc2c1-c1ccc(Cl)cc1)C(=O)CC(c1ccco1)C3 (stereo not given) ?
TSG101-PTAP inh: -9%; DRD3 antagonist: -52*; D3 ag: 0; Mm-Cpn inhibitor: -1%; Rango-impB inh: inconclusive; Rango dissoc inh: inconclusive

What do the screens show for `O=C(O)c1cccc(-n2cnc3cccnc32)c1`?
D3 ag: 7

How did Cn1c(N)c(C(=O)Nc2ccccc2)c(=O)[nH]c1=O do in these assays?
TSG101-PTAP inh: -2%; DRD3 antagonist: 1; D3 ag: 36*; Rango-impB inh: 0%; Rango dissoc inh: -3%

How did C=Cc1ccc(Cn2c(C)c(CNCCc3ccccc3C)c(C(=O)O)c2C)cc1 do in these assays?
D3 ag: 8

What do the screens show for `Cc1cccnc1C(NC(=O)C1CCN(CCOc2ccc(Cl)cc2Cl)CC1)c1ccc(Cl)cc1` (stereo not given)?
DRD3 antagonist: 36; D3 ag: 41*

How did CCOC(=O)c1sc(NC(=O)c2cc(-c3ccccc3C)nc3ccccc23)c(C#N)c1C do in these assays?
TSG101-PTAP inh: -5%; DRD3 antagonist: 40; D3 ag: 33*; Mm-Cpn inhibitor: -3%; Rango-impB inh: -1%; Rango dissoc inh: inconclusive

How did Cc1ccc(S(=O)(=O)NCC(=O)Nc2ccc(C(F)(F)F)cc2)cc1 do in these assays?
TSG101-PTAP inh: -4%; DRD3 antagonist: 18; D3 ag: 35*; Mm-Cpn inhibitor: -1%; Rango-impB inh: -5%; Rango dissoc inh: -10%
